Screen size: about 280,000 compounds; about 180 (0.064%) were called active. Where a call stands in place of a potency, no number is given. Calls come from the whole dose curve; as a rule, active = well fitted inhibition curve with a large enough effect; inconclusive = small, poorly fitted or top-dose-only effect, or effect the other way; inactive = flat fitted curve, though single readings scatter. This excerpt belongs to a sample that is enriched for actives.
Potency is the fitted concentration of half-maximal effect.

Thyroid hormone receptor beta (Homo sapiens), sequence (P10828 whole entry, looked up): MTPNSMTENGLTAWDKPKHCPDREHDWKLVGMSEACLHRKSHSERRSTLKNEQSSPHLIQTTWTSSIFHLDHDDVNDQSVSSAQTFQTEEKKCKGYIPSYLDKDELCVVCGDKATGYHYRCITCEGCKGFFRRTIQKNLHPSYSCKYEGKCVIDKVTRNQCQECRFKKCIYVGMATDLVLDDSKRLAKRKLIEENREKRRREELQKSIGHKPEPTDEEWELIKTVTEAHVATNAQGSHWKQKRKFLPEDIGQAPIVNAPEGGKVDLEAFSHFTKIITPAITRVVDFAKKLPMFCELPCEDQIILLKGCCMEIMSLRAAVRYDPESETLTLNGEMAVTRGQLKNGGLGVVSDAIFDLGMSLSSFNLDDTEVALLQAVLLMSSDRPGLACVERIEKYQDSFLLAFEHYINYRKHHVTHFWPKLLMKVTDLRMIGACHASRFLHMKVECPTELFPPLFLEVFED

The assay addresses Thyroid hormone receptor beta (Homo sapiens) (UniProt P10828). The assay can be described thus: qHTS for Inhibitors of the Interaction of Thyroid Hormone Receptor and Steroid Receptor Coregulator 2. Note: nearly all actives have a fitted effect of over 50% in size. The settings on record: TRbeta-SRC2 peptide binding, fluorescence polarization, receptor liganded with 1 µM T3; series mostly up to 106 µM. An excerpt: NIH Molecular Libraries Probe Production Network [MLPCN]
NIH Chemical Genomics Center [NCGC]
Assay Provider: R. Kip Guy, St. Jude Children's Research Hospital
Thyroid receptor (TR) regulates many homeostatic processes including basal metabolism, cardiovascular function, body weight, and lipid trafficking. TR modulators are potential therapeutics for obesity and hyperlipidemias but current thyroid analogs have undesirable side effects, particularly cardiac stimulation. To identify inhibitors that specifically prevent the interaction of TR with the steroid receptor coregulator 2 (SRC2), a fluorescence polarization assay was screened. This assay detects interaction of the ligand-binding domain of human TRb with a Texas Red labeled SRC2 peptide, corresponding to a 20 amino acid region of the nuclear receptor interaction domain (Arnold et al., 2006). Small molecule inhibitors that block the interaction of TR and SRC2 are detected by a decrease in fluorescence polarization.
Arnold, L. A.; Estebanez-Perpina, E.; Togashi, M.; Shelat, A.; Ocasio, C. A.; McReynolds, A. C.; Nguyen, P.; Baxter, J. D.; Fletterick, R. J.; Webb, P.; Guy, R. K. A high-throughput screening method to identify small molecule inhibitors of thyroid hormone receptor coactivator binding. Sci STKE 2006, p 13.
NCGC Assay Protocol Summary:
For screening, 5 uL/well 0.6 uM TRb and 20 nM SRC2 Texas Red in protein buffer (20mM Tris hydrochloride, 100mM NaCl, 10% glycerol, 1mM EDTA, 0.01% NP-40, 1mM DTT, 1uM T3 and 5% DMSO) was dispensed into black solid 1536-well plates (Grenier) using a solenoid-based dispenser. Following transfer of 23 nL compound or DMSO vehicle by a pin tool, the plates were centrifuged 15 s at 1000 RPM and incubated 5 hr at ambient temperature. The plates were read by an Envision (Perkin Elmer) to detect fluorescence polarization of SRC2 Texas Red (555 nm excitation and 632 nm emission). Data were normalized to unbound (all components except TRb) and bound SRC2 Texas Red controls. In this assay, we provide % activity data for each concentration as well as potencies for the active compounds.
Keywords: NIH Roadmap, MLPCN, MLI, MLSMR, qHTS, NCGC, qHTS, thyroid hormone receptor, steroid receptor coactivator, fluorescence polarization
In general terms: Quantitative high-throughput screening tests each substance at several concentrations.
As for `COc1ccc(CNC(=O)c2ccc(NC(=O)N3CC4CCCN4c4ccccc43)cc2)cc1` (centres undefined), the Potency result is “inactive”.

`Cc1ccc(N)c(S(=O)(=O)O)c1`: the Potency entry was “inactive”.

Consider `O=C1CSC2(C(=O)N(Cc3ccccc3)c3ccccc32)N1c1cccc(F)c1` (centres undefined), for which the Potency entry was “inactive”.

In the case of `C[Si](C)(C)N[Si](C)(C)C`, the Potency result was “inactive”.

On to `CCOc1ccccc1CNC(=O)Nc1cn(CC(C)C)c(=O)c2ccccc12`, for which the Potency result was “inactive”.

Regarding `Cc1ccc(C2C=C(c3ccc(Cl)cc3)Nc3nc(NC(=O)CCC(=O)O)nn32)cc1` (centres undefined), the Potency entry is “inactive”.

As for `COc1ccc(NC(=O)CSc2nc3ccccc3n2CC(=O)N2CCCCC2C)cc1` (centres undefined), the Potency result was “inactive”.

For the compound `CCc1ccc(NC(=O)c2sc3nc4c(cc3c2N)CN(CC)CC4)cc1`, the Potency entry is “inactive”.

On to `CC1(C)C(=O)N(Br)C(=O)N1Br`, for which the Potency entry was “inactive”.

In the case of `CC(=O)Nc1ccc2nc(SCCOc3cc(C)cc(C)c3)sc2c1`, the Potency entry was “inactive”.

For the compound `CCOCCCNC(=O)c1c(NC(=O)Cc2coc3ccc(C)cc23)sc2c1CCC2`, the Potency entry is “inactive”.

On to `Cc1cccc(NC(=O)CN(c2ccc(C(C)C)cc2)S(=O)(=O)c2c(C)nn(C)c2C)c1C`, for which the Potency result is “inactive”.

With `CCOC(=O)Cn1c(=O)n(-c2ccccc2OC)c2nc(-c3cccc(F)c3)nc(C(N)=O)c21`, the Potency entry was “inactive”.

With `CCOc1ccc(C(=O)/C=C/c2cn(CC(O)CN3CCCCCC3)c3ccccc23)cc1` (centres undefined), the Potency result is “inactive”.

Consider `COc1c(O)c2c(=O)cc(OC)c3c4c(OC)cc(=O)c5c(O)c(OC)c6c(c(c1C[C@@](C)(O)[C@H]6C(C)=O)c23)c54`, for which the Potency is 35.5 µM (active).

For `CCOc1ccc(-c2cc(C)n3nc(C(=O)Nc4ccc(C)c(C)c4)cc3n2)cc1`, the Potency entry was “inactive”.

On to `CC(=O)c1ccc(NC(=O)CSc2nc(-c3ccccc3F)nc3c2c(=O)n(C)c(=O)n3C)cc1`, for which the Potency result is “inactive”.

`CN(C)c1ccc(N/C=C/C(=O)C(F)(F)F)cc1`: the Potency is 44.7 µM (active).

With `COc1ccccc1Nc1c2c(nc3ccc(NC(=O)/C=C/c4cc(OC)c(OC)c(OC)c4)cc13)CCCC2`, the Potency entry was “inactive”.

Turning to `COc1ccccc1N1CCN(CCCNC(=O)c2cnn(-c3ccccc3Cl)c2C2CCN(C(=O)OC(C)(C)C)CC2)CC1`, the Potency result was “inactive”.

For `O=C(CCOc1ccccc1)N(Cc1cccnc1)c1nc2ccc(Cl)cc2s1`, the Potency result is “inactive”.

Turning to `Cc1ccc2nc(-c3ccc(O)cc3)c(Nc3ccc4c(c3)OCO4)n2c1`, the Potency result was “inactive”.

In the case of `Cc1cc(=O)n(CC(=O)Nc2cccc([N+](=O)[O-])c2)c(-n2nc(C)cc2C)n1`, the Potency result is “inactive”.

Turning to `CC(=O)Nc1ccc(NC(=O)c2cc3sccc3n2Cc2ccc(F)cc2)cc1`, the Potency entry was “inactive”.

In the case of `Cc1cccc(N2CCN(C(=O)CCn3c(=O)c4cccn4c4cccnc43)CC2C)c1` (centres undefined), the Potency entry was “inactive”.

For the compound `COc1ccc(NC(=O)C2CCN(c3ccc(Sc4ccc(C)cc4)nn3)CC2)c(OC)c1`, the Potency result is “inactive”.

For the compound `CCc1c(C(=O)O)c(=O)cnn1-c1ccc(Cl)cc1`, the Potency result is “inactive”.

Turning to `COc1cccc(NC(=O)CSc2cc(=O)n(C)c3ccc(Cl)cc23)c1`, the Potency result was “inactive”.

For the compound `O=S(=O)(c1ccc2nc(NCc3ccccc3Cl)ccc2c1)N1CCCCC1`, the Potency result is “inactive”.

Regarding `COc1ccc(Nc2ncc(C(=O)Nc3cc(C)ccc3OC)c3ccccc23)cc1`, the Potency entry was “inactive”.

Take `CCCS(=O)(=O)c1c(Nc2ccccc2C)sc(C(=O)c2ccccc2)c1N`: the Potency result was “inactive”.

As for `Cc1ccc(Nc2nnc(-c3ccc(C)c(S(=O)(=O)N4CCCCC4)c3)c3ccccc23)cc1`, the Potency entry was “inactive”.

With `CN1CCN(c2oc(-c3ccc(COc4ccc(Cl)cc4)o3)nc2C#N)CC1`, the Potency result is “inactive”.

For `CCOc1ccc(CNC(=O)c2ccc(CS(=O)c3ccccc3)o2)cc1` (centres undefined), the Potency result is “inactive”.

Turning to `COc1ccc(-c2onc(C)c2C)cc1S(=O)(=O)NCC1CCN(Cc2cccc(F)c2)CC1`, the Potency entry is “inactive”.

For the compound `CCCCCCCCCCCCCCCC`, the Potency result is “inactive”.

For the compound `CCCOc1ccc(N/C=C/C(=O)C(C)(C)C)cc1`, the Potency result is “inactive”.

`O=C(/C=C/Nc1ccccc1OC(F)(F)F)C(F)(F)F`: the Potency entry is “inactive”.

Regarding `COc1ccc(C(F)(F)F)cc1NC(=O)c1sc2nc(-c3cccs3)ccc2c1N`, the Potency entry is “inactive”.

As to `CCOC(=O)c1c(N)sc(C(C)=O)c1C`, the Potency entry is “inactive”.

As for `Cc1cccc(N2CCN(C3=C(c4ccccc4)C(=O)c4ccccc43)CC2)c1C`, the Potency entry is “inactive”.

`CC1CCN(S(=O)(=O)c2ccc3c(ccn3CCC(=O)NCc3ccc(N(C)C)cc3)c2)CC1`: the Potency result was “inactive”.

As for `COc1ccc(CCNC(=O)CCCCn2c(=O)c3ccccc3n(Cc3ccccc3)c2=O)cc1OC`, the Potency entry is “inactive”.

Turning to `COc1ccc(N2CCN(C(=O)C3CCCN(C(=O)c4cc5sccc5n4C)C3)CC2)cc1` (centres undefined), the Potency result is “inactive”.

As for `CSc1ccccc1NC(=O)CCS(=O)(=O)c1nc(-c2cccs2)cc(C(F)(F)F)n1`, the Potency result is “inactive”.

Regarding `Clc1cccc(-n2ncc3c(NCCc4ccccc4)ncnc32)c1`, the Potency result was “inactive”.

For `CCc1ccccc1NC(=O)Cc1ccc(NC(=O)N2CCCCc3ccccc32)cc1`, the Potency result was “inactive”.

On to `COc1ccc(C)cc1NC(=O)C(=O)NCCc1sc(-c2cccc(C)c2)nc1C`, for which the Potency result is “inactive”.

With `Cc1ccc(NC(=O)c2oc3ccc(S(=O)(=O)N4CCCCC4)cc3c2C)cc1Cl`, the Potency result was “inactive”.
